In PubChem BioAssay (NCI):
The panel holds about 83,000 compounds, 20% with a hit somewhere; the sample as a whole holds those more often.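 Single-dose data. Exposure time 48 hours. Values below 10 considered active.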 Calls of active or inactive are those of the source.

Key:
Experiment in all cases: NCI-60 one-dose screen, 48 h (100 = growth as untreated, 0 = no growth, -100 = all killed)
Conditions in all cases: 10 µM unless noted
SR leukemia = system: SR leukemia
RPMI-8226 leukemia = system: RPMI-8226 leukemia
OVCAR-8 ovarian = system: OVCAR-8 ovarian
OVCAR-5 ovarian = system: OVCAR-5 ovarian
OVCAR-4 ovarian = system: OVCAR-4 ovarian
SK-OV-3 ovarian = system: SK-OV-3 ovarian
IGROV1 ovarian = system: IGROV1 ovarian
OVCAR-3 ovarian = system: OVCAR-3 ovarian
HS 578T breast = system: HS 578T breast
NCI/ADR-RES ovarian = system: NCI/ADR-RES ovarian
T-47D breast = system: T-47D breast
BT-549 breast = system: BT-549 breast
MDA-MB-435 melanoma = system: MDA-MB-435 melanoma
SW-620 colon = system: SW-620 colon
MCF7 breast = system: MCF7 breast
HCT-116 colon = system: HCT-116 colon
HCC-2998 colon = system: HCC-2998 colon
KM12 colon = system: KM12 colon

Measured: growth

CC(C)CCC[C@@H](C)[C@H]1CCC2C3=CCn4c(=O)ccc(=O)n4C3CC[C@@]21C (stereo partly drawn)
active: SR leukemia -34.6% | RPMI-8226 leukemia -41.5% | OVCAR-8 ovarian -39.7% | OVCAR-5 ovarian -84.3% | OVCAR-4 ovarian -32.4% | SK-OV-3 ovarian -100% | IGROV1 ovarian -82.4% | OVCAR-3 ovarian -96.5% | HS 578T breast -12.2% | NCI/ADR-RES ovarian -28.7% | T-47D breast -75.2% | BT-549 breast -30.9% | MDA-MB-435 melanoma -87.1% | SW-620 colon -65.5% | MCF7 breast -92.5% | HCT-116 colon -100% | HCC-2998 colon -93.1% | KM12 colon -97.5%

CCOC(=O)Cc1csc2nc(-c3ccccc3)nn12
inactive: SR leukemia 98.8% | RPMI-8226 leukemia 113% | OVCAR-8 ovarian 98.3% | OVCAR-5 ovarian 92.9% | OVCAR-4 ovarian 105% | SK-OV-3 ovarian 115% | IGROV1 ovarian 104% | OVCAR-3 ovarian 117% | HS 578T breast 103% | NCI/ADR-RES ovarian 104% | T-47D breast 92.9% | BT-549 breast 127% | MDA-MB-435 melanoma 113% | SW-620 colon 98.5% | MCF7 breast 96.5% | HCT-116 colon 98.2% | HCC-2998 colon 103% | KM12 colon 105%

CC(C)c1ccc(C(=O)OC(=O)c2ccc(C(C)C)cc2)cc1
inactive: SR leukemia 60.2% | RPMI-8226 leukemia 82.9% | OVCAR-8 ovarian 100% | OVCAR-5 ovarian 89.2% | OVCAR-4 ovarian 105% | SK-OV-3 ovarian 110% | IGROV1 ovarian 98.8% | OVCAR-3 ovarian 106% | HS 578T breast 104% | NCI/ADR-RES ovarian 95.4% | T-47D breast 95.3% | BT-549 breast 87.9% | MDA-MB-435 melanoma 97% | SW-620 colon 114% | MCF7 breast 98.1% | HCT-116 colon 97.4% | HCC-2998 colon 102% | KM12 colon 123%

C=C(C)[C@@H]1CC[C@@]2(C(=O)O)CC[C@]3(C)C(CCC4[C@@]5(C)CCC(OS(=O)(=O)c6ccccc6)C(C)(C)C5CC[C@]43C)C12 (stereo partly drawn)
inactive: SR leukemia 56.7% | RPMI-8226 leukemia 30.4% | OVCAR-8 ovarian 38.1% | OVCAR-5 ovarian 89.7% | OVCAR-4 ovarian 54.7% | SK-OV-3 ovarian 74.4% | IGROV1 ovarian 93.7% | OVCAR-3 ovarian 50.8% | HS 578T breast 67.5% | NCI/ADR-RES ovarian 52.5% | T-47D breast 34.9% | BT-549 breast 58.9% | MDA-MB-435 melanoma 59.4% | SW-620 colon 48.8% | MCF7 breast 50.6% | HCT-116 colon 25.7% | HCC-2998 colon 33.9% | KM12 colon 31.4%

[2H]c1nc(Nc2ncc(F)c(-c3cc(F)c4nc(C)n(C(C)C)c4c3)n2)c([2H])c([2H])c1CN1CCN(C([2H])([2H])C([2H])([2H])[2H])CC1
inactive: SR leukemia 36.3% | RPMI-8226 leukemia 42.8% | OVCAR-8 ovarian 67.1% | OVCAR-5 ovarian 55.6% | OVCAR-4 ovarian 74.2% | SK-OV-3 ovarian 18.8% | IGROV1 ovarian 47.3% | OVCAR-3 ovarian 71% | HS 578T breast 35.7% | NCI/ADR-RES ovarian 81% | T-47D breast 54.6% | BT-549 breast 51.3% | MDA-MB-435 melanoma 51.7% | SW-620 colon 43.5% | MCF7 breast 30.3% | HCT-116 colon 26.1% | HCC-2998 colon 82.4% | KM12 colon 40.5%

COc1ccc(/C(C)=C(\c2ccc(Cl)cc2)c2ccc(OCCN(C)C)cc2)cc1F
active: SR leukemia -32% | RPMI-8226 leukemia -29.2%
inactive: OVCAR-8 ovarian 65.5% | OVCAR-5 ovarian 78% | OVCAR-4 ovarian 56.1% | SK-OV-3 ovarian 92.9% | IGROV1 ovarian 47.6% | OVCAR-3 ovarian 64.7% | HS 578T breast 64.3% | NCI/ADR-RES ovarian 78.9% | T-47D breast 77.3% | BT-549 breast 87.7% | MDA-MB-435 melanoma 51.5% | SW-620 colon 54.8% | MCF7 breast 31.8% | HCT-116 colon 43.6% | HCC-2998 colon 25.4% | KM12 colon 34.2%

COc1ccc2cc(-c3ccc(C(=O)NN)c(C)n3)ccc2c1
inactive: SR leukemia 78.4% | RPMI-8226 leukemia 101% | OVCAR-8 ovarian 102% | OVCAR-5 ovarian 91.6% | OVCAR-4 ovarian 90.8% | SK-OV-3 ovarian 95.7% | IGROV1 ovarian 101% | OVCAR-3 ovarian 91.9% | HS 578T breast 99.4% | NCI/ADR-RES ovarian 105% | T-47D breast 79.5% | BT-549 breast 88.9% | MDA-MB-435 melanoma 99.9% | SW-620 colon 107% | MCF7 breast 90.4% | HCT-116 colon 93.7% | HCC-2998 colon 99.6% | KM12 colon 103%

O=C(Nc1ccc(N2CCCCC2)c(Cl)c1)c1ccc(Br)o1
inactive: SR leukemia 40.8% | RPMI-8226 leukemia 55.7% | OVCAR-8 ovarian 59% | OVCAR-5 ovarian 114% | OVCAR-4 ovarian 73% | SK-OV-3 ovarian 107% | IGROV1 ovarian 75.1% | OVCAR-3 ovarian 43.6% | HS 578T breast 72.8% | NCI/ADR-RES ovarian 68% | T-47D breast 63% | BT-549 breast 81.2% | SW-620 colon 74.2% | MCF7 breast 49.9% | HCT-116 colon 84.3% | HCC-2998 colon 111% | KM12 colon 70.1%
active: MDA-MB-435 melanoma -95.4%

O=S(=O)(Cc1ccccc1)c1nc2ccccc2s1
inactive: SR leukemia 17% | RPMI-8226 leukemia 20.4% | OVCAR-8 ovarian 88.8% | OVCAR-5 ovarian 102% | OVCAR-4 ovarian 63.7% | SK-OV-3 ovarian 101% | IGROV1 ovarian 61.1% | OVCAR-3 ovarian 79.2% | HS 578T breast 96.2% | NCI/ADR-RES ovarian 96.5% | T-47D breast 76.4% | BT-549 breast 35.8% | MDA-MB-435 melanoma 49% | SW-620 colon 26.3% | MCF7 breast 30.5% | HCC-2998 colon 103% | KM12 colon 93%
active: HCT-116 colon 9.47%

CCOC(=O)C(O)C(O)(c1ccccc1)c1ccccc1 (stereo not drawn)
inactive: SR leukemia 95% | RPMI-8226 leukemia 106% | OVCAR-8 ovarian 108% | OVCAR-5 ovarian 90.4% | OVCAR-4 ovarian 111% | SK-OV-3 ovarian 97% | IGROV1 ovarian 100% | OVCAR-3 ovarian 108% | HS 578T breast 108% | NCI/ADR-RES ovarian 102% | T-47D breast 93.6% | BT-549 breast 103% | MDA-MB-435 melanoma 111% | SW-620 colon 109% | MCF7 breast 93.5% | HCT-116 colon 105% | HCC-2998 colon 99.9% | KM12 colon 101%

CN1CCN(CCCOc2ccc3nc(Nc4cc(Cl)cc(Cl)c4)ccc3c2)CC1
active: SR leukemia -54.8% | RPMI-8226 leukemia -35.1% | OVCAR-8 ovarian -47.3% | OVCAR-5 ovarian -57.4% | OVCAR-4 ovarian -23.9% | SK-OV-3 ovarian -59% | IGROV1 ovarian -46.8% | OVCAR-3 ovarian -80.5% | HS 578T breast -34.7% | NCI/ADR-RES ovarian -34.8% | T-47D breast -68.6% | BT-549 breast -43.2% | MDA-MB-435 melanoma -87.1% | SW-620 colon -82.1% | MCF7 breast -89.2% | HCT-116 colon -78.2% | HCC-2998 colon -89.2% | KM12 colon -88.7%

COc1cc2oc3cc(C)oc(=O)c3c2cc1OC
inactive: SR leukemia 106% | RPMI-8226 leukemia 87.2% | OVCAR-8 ovarian 97.3% | OVCAR-5 ovarian 83.1% | OVCAR-4 ovarian 93.6% | SK-OV-3 ovarian 103% | IGROV1 ovarian 98.9% | OVCAR-3 ovarian 110% | HS 578T breast 106% | NCI/ADR-RES ovarian 89.1% | T-47D breast 89.8% | BT-549 breast 109% | MDA-MB-435 melanoma 97.7% | SW-620 colon 103% | MCF7 breast 98% | HCT-116 colon 90.4% | HCC-2998 colon 92.4% | KM12 colon 105%

Nc1ccn(C2OC(F)(CO)C(O)C2F)c(=O)n1 (stereo not drawn)
inactive: SR leukemia 90.4% | RPMI-8226 leukemia 106% | OVCAR-8 ovarian 22.4% | OVCAR-5 ovarian 97.4% | OVCAR-4 ovarian 73.2% | SK-OV-3 ovarian 33.4% | IGROV1 ovarian 49.8% | OVCAR-3 ovarian 66.8% | HS 578T breast 78.8% | NCI/ADR-RES ovarian 18.4% | T-47D breast 55.3% | BT-549 breast 44.4% | MDA-MB-435 melanoma 52.9% | SW-620 colon 52.1% | MCF7 breast 21.7% | HCT-116 colon 35.3% | HCC-2998 colon 48.3% | KM12 colon 59.2%

CN1C[C@@H](c2ccc(Cl)cc2)[C@]2(NC(=S)N(c3ccc(F)c(Cl)c3)C2=O)[C@@]12C(=O)NC1C=CC(Cl)=C[C@H]12 (stereo partly drawn)
inactive: OVCAR-8 ovarian 60% | OVCAR-5 ovarian 52.8% | OVCAR-4 ovarian 57% | SK-OV-3 ovarian 80.7% | IGROV1 ovarian 41.9% | OVCAR-3 ovarian 48.5% | HS 578T breast 77.6% | NCI/ADR-RES ovarian 42% | T-47D breast 21% | BT-549 breast 21.6% | MDA-MB-435 melanoma 56.8% | SW-620 colon 62.2% | MCF7 breast 18% | HCC-2998 colon 77.8% | KM12 colon 55%
active: SR leukemia 0.495% | RPMI-8226 leukemia 2.67% | HCT-116 colon -49%

CCN(CC)CC(=O)Nc1cccc(C(=O)OC(C)C)c1
inactive: SR leukemia 95.2% | RPMI-8226 leukemia 105% | OVCAR-8 ovarian 108% | OVCAR-5 ovarian 104% | OVCAR-4 ovarian 103% | SK-OV-3 ovarian 101% | IGROV1 ovarian 104% | OVCAR-3 ovarian 103% | HS 578T breast 120% | NCI/ADR-RES ovarian 97% | T-47D breast 92% | MDA-MB-435 melanoma 102% | SW-620 colon 115% | MCF7 breast 103% | HCT-116 colon 72.8% | HCC-2998 colon 99.5% | KM12 colon 105%

O=c1ccn(C2OC(F)(CO)C(O)C2F)c(=O)[nH]1 (stereo not drawn)
inactive: SR leukemia 101% | RPMI-8226 leukemia 106% | OVCAR-8 ovarian 98.3% | OVCAR-5 ovarian 103% | OVCAR-4 ovarian 105% | SK-OV-3 ovarian 93.4% | IGROV1 ovarian 112% | OVCAR-3 ovarian 107% | HS 578T breast 94.1% | NCI/ADR-RES ovarian 101% | T-47D breast 81.2% | BT-549 breast 101% | MDA-MB-435 melanoma 103% | SW-620 colon 104% | MCF7 breast 91.6% | HCC-2998 colon 99.1% | KM12 colon 104%

CCc1nc2ccccc2[nH]1
inactive: SR leukemia 100% | RPMI-8226 leukemia 98.9% | OVCAR-8 ovarian 101% | OVCAR-5 ovarian 110% | OVCAR-4 ovarian 112% | SK-OV-3 ovarian 105% | IGROV1 ovarian 130% | OVCAR-3 ovarian 119% | HS 578T breast 94.3% | NCI/ADR-RES ovarian 111% | T-47D breast 123% | MDA-MB-435 melanoma 113% | SW-620 colon 104% | MCF7 breast 88.7% | HCT-116 colon 102% | HCC-2998 colon 110% | KM12 colon 113%
